In the supplement of paper PMC7366291:
Structures can show the parent of a compound that is named as a salt. ± gives the standard deviation of the averaged measurements.

test system: Danio rerio Tg(wt1b:EGFP) embryo, pronephros; experiment: pronephric angle neck segment to proximal convoluted tubule (mean of left and right), fold change vs DMSO control; higher = larger pronephric angle; conditions: 25 µM; exposure: 24-48 hpf
Procedure, shortened: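 Dechorionated Tg(wt1b:EGFP) zebrafish embryos were kept from 24 to 48 hpf at 28.5°C in HEPES-buffered E3 containing 0.003% PTU, 0.5% DMSO and 25 μM compound. The pronephroi were then imaged from the dorsal side in agarose-filled 96-well plates at 470 nm with 10 z-slices, and 16 reference points were placed by hand on maximum projections in Fiji so that a macro could calculate distances and angles. Values lying more than 2 SD from the mean of a feature were discarded. Every feature is given as a fold change against the mean of DMSO-treated embryos from the same day.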

Compared with `CCOC(=O)C1=C(C)NC(C)=C(C(=O)OCC)C1c1ccccc1/C=C/C(=O)OC(C)(C)C` [Lacidipine], `CC(Oc1ccccc1)C(=O)N[C@@H]1C(=O)N2[C@@H]1SC(C)(C)[C@@H]2C(=O)O` (stereo partly specified) [Phenethicillin potassium salt] is lower in “pronephric angle neck segment” value: 1.11 ± 0.073 for the first, 0.989 ± 0.028 for the second.

`COc1cc(NS(=O)(=O)c2ccc(N)cc2)nc(OC)n1` [Sulfadimethoxine] and `CCCCN(CCCC)CCCOC(=O)c1ccc(N)cc1` [Butacaine] are within error of each other in “pronephric angle neck segment” value: 1.01 ± 0.021 for the first, 0.9912 ± 0.0092 for the second.

`CN1C(C(=O)Nc2ccccn2)=C(O)c2sccc2S1(=O)=O` [Tenoxicam] and `Cc1ccc(N(CC2=NCCN2)c2cccc(O)c2)cc1` [Phentolamine hydrochloride] are within error of each other in “pronephric angle neck segment” value: 0.999 ± 0.028 for the first, 0.994 ± 0.018 for the second.

`Cc1ncc([N+](=O)[O-])n1CCO` [Metronidazole] and `CN(C)CCC(c1ccccc1)c1ccccn1` (stereo unspecified) [Pheniramine maleate] are within error of each other in “pronephric angle neck segment” value: 0.884 ± 0.061 for the first, 0.9206 ± 0.0039 for the second.

Going from `CC(=O)SCC(Cc1ccccc1)C(=O)NCC(=O)OCc1ccccc1` (stereo unspecified) [Racecadotril] to `N=C(N)NC(=N)NCCc1ccccc1` [Phenformin hydrochloride], the “pronephric angle neck segment” value falls from 1.365 ± 0.013 to 0.956 ± 0.029.

With `CC(C)NC(=N)NC(=N)Nc1ccc(Cl)cc1` [Proguanil hydrochloride] the “pronephric angle neck segment” value was 1.02 ± 0.054.
